The source made the active and inactive calls.
Columns and labels:
[1] = test system: PRMT1 (protein arginine N-methyltransferase 1); test: small molecules binding arginine methyltransferase PRMT1 – biochemical, small-molecule microarray, 635 nm fluorescence, primary screen (AID 1088); conditions: higher = more signal;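 also: binding of Prmt1 protein to compounds spotted on small-molecule microarray slides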
[2] = growth effects on S. cerevisiae YJM789 – YJM789 clinical isolate, OD600, 24 h, basal, primary screen (AID 1089); conditions: higher = more signal, called active from +8 up or from −8 down;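 also: growth of clinical yeast isolate S. cerevisiae YJM 789 seeded 1000 cells per well; test concentration not given here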
[3] = S. pombe growth modifiers, basal conditions – strain 972, OD600, 24 h, no modulator, primary screen (AID 1090);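 also: basal condition with compound alone and no growth modifier present; test concentration not given here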; conditions: S. pombe 972 growth, higher = more signal, called active from +8 up or from −8 down
[4] = budding yeast growth modifiers under rapamycin – strain BY4716, OD600, 96 h, primary screen (AID 1091); also: test concentration not given here; conditions: S. cerevisiae BY4716 + rapamycin, higher = more signal, called active from +8 up or from −8 down
[5] = molecular target: Torsin-1A-interacting protein 2 (Homo sapiens) (UniProt Q8NFQ8); test: small molecules binding lysate-expressed LULL1 – cell lysate, human LULL1 lysate, 635/667 nm fluorescence, primary screen (AID 1092); conditions: small-molecule microarray, hLULL1 lysate binding, 635 nm fluorescence; higher = more signal;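 also: probe is lysate of COS7 cells overexpressing human LULL1; score merges per-feature 667 nm fluorescence with signal-to-noise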
[6] = optical density change of DRC41 E. coli – strain DRC41, OD650, 24 h, E. coli filamentation project, primary screen (AID 1093);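 also: MC1000 strain lacking acrAB efflux and sulA so SOS filamentation is blocked; test concentration not given here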; conditions: E. coli DRC41 growth, higher = more signal, called active from +8 up or from −8 down
[7] = probe aLefty2 binding to arrayed compounds – biochemical, biotinylated probe, 635/667 nm fluorescence, primary screen (AID 1094); conditions: small-molecule microarray, higher = more signal;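 also: score merges spot fluorescence near 667 nm with spot signal-to-noise ratio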
[8] = test system: Noggin (protein binding on small-molecule microarray); test: small molecules binding Noggin protein – biochemical, 635/667 nm fluorescence, primary screen (AID 1095); conditions: 635 nm fluorescence, higher = more signal;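 also: score merges 667 nm feature fluorescence with signal to noise over triplicate slides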
[9] = molecular target: Neurogenic locus notch homolog protein 3 (Homo sapiens) (UniProt Q9UM47); test: small molecules binding NOTCH3 protein – biochemical, 635/667 nm fluorescence, primary screen (AID 1096); conditions: small-molecule microarray, 635 nm fluorescence, higher = more signal
[10] = probe aEGFR binding to arrayed compounds – biochemical, biotinylated probe, 635/667 nm fluorescence, primary screen (AID 1097); conditions: small-molecule microarray, higher = more signal;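 also: probe is a biotinylated anti-EGFR antibody binding compounds printed on slides; score combines fluorescence near 667 nm and signal to noise of each spot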

Torsin-1A-interacting protein 2 (Homo sapiens), sequence (Q8NFQ8 whole entry, looked up): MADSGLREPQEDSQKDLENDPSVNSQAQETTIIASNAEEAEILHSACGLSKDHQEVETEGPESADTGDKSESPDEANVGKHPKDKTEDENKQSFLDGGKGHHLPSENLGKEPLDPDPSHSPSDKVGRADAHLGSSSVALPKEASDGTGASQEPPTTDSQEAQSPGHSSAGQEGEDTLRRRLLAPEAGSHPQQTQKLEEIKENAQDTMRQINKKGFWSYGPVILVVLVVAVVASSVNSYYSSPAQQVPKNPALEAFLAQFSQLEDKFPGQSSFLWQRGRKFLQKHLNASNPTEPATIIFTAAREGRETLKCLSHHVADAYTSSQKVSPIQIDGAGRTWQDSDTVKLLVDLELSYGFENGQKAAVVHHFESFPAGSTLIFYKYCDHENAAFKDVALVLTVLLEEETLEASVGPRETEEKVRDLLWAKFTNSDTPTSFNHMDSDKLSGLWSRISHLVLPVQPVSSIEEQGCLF
Neurogenic locus notch homolog protein 3 (Homo sapiens), sequence (Q9UM47 whole entry, looked up): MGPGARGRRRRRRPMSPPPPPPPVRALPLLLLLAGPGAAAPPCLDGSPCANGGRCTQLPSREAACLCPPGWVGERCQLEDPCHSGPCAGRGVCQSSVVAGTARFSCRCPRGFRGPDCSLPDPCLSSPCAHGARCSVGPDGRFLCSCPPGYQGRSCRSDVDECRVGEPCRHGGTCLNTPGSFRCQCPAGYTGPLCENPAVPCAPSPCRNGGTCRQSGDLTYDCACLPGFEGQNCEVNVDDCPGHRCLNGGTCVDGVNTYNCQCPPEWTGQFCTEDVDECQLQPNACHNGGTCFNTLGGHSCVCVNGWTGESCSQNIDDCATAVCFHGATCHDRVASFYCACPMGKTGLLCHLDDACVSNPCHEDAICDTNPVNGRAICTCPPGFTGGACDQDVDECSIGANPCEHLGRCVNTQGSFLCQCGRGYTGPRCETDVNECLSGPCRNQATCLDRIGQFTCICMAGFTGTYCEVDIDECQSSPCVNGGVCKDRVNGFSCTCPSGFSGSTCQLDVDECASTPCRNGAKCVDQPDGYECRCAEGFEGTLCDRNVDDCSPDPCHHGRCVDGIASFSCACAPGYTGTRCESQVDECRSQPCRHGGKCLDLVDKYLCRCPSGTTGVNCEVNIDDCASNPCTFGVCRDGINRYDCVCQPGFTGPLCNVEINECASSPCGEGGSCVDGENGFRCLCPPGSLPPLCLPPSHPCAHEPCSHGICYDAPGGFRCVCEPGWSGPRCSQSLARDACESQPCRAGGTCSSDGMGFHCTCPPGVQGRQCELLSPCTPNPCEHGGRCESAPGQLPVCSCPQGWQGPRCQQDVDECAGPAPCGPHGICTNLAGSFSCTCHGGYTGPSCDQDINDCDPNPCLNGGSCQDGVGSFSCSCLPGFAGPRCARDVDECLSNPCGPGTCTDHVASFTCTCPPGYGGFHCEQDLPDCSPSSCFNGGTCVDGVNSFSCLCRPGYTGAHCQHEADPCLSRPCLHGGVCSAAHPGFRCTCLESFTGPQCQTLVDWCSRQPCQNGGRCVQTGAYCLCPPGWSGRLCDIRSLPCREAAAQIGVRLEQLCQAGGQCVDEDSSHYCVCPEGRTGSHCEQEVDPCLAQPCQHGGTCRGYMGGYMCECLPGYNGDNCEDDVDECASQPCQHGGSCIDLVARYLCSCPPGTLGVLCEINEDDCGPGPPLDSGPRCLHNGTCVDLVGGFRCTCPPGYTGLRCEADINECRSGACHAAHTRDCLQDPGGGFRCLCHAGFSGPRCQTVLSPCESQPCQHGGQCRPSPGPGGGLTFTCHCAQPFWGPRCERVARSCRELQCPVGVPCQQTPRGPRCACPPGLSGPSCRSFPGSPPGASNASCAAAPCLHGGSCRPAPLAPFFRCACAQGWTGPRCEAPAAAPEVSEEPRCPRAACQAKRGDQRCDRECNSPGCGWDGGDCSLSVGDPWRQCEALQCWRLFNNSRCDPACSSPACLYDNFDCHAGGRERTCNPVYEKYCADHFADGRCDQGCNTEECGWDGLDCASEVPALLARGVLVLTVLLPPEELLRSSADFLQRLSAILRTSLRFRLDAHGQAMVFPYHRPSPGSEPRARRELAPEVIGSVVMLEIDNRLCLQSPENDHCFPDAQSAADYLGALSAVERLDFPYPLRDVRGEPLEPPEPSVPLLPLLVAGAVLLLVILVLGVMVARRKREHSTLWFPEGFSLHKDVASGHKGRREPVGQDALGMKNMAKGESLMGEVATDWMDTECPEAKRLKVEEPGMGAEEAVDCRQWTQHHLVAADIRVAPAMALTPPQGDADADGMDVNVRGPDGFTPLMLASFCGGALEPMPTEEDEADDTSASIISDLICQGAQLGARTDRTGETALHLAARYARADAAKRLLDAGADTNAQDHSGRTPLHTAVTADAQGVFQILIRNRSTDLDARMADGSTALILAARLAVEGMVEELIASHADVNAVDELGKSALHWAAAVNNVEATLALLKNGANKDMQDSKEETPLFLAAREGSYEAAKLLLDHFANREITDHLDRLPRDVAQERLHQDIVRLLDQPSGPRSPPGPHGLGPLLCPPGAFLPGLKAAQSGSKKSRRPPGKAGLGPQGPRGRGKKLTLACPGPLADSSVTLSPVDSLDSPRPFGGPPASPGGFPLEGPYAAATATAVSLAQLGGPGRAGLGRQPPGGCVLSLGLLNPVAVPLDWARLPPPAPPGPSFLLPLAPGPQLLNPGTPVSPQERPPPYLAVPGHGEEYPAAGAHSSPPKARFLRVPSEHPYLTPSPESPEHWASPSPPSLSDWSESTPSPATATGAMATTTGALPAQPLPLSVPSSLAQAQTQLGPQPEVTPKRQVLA

SMILES | composite z-score [1] | z-score [2] | z-score [3] | z-score [4] | composite z-score [5] | z-score [6] | composite z-score [7] | composite z-score [8] | composite z-score [9] | composite z-score [10]
Cc1ccc([C@@H]2CC=C(C(=O)O)[C@H](c3ccccc3)N2S(=O)(=O)c2ccc(C)cc2)cc1 | 1.55 | -0.0782 (inactive) | -0.249 (inactive) | -0.269 (inactive) | 3.24 | -1.25 (inactive) | 0.755 | -0.971 | 0.673 | 0.0582
C=C[C@H](OC)[C@@H](OC(=O)Nc1ccc(SC)cc1)c1ccc(OC)c(O)c1 | 0.0672 | -0.55 (inactive) | -0.965 (inactive) | -0.44 (inactive) | -0.023 | 2.04 (inactive) | -0.0986 | -0.878 | -0.321 | -0.338
[N-]=[N+]=NCc1ccccc1C[C@@]1(C(=O)N2CCOCC2)N=C(c2ccc(OCCCO)cc2)O[C@@H]1c1ccccc1N=[N+]=[N-] | 1.56 | -0.788 (inactive) | -0.39 (inactive) | 6.02 (inactive) | 3.16 | 0.282 (inactive) | 0.557 | 0.41 | 1.08 | 0.318
C=C(C(=O)CC[C@H](OC(=O)c1ccccc1-c1ccccc1C(=O)O)c1ccc(CO)o1)C(C)C | 1.33 | 1.44 (inactive) | -0.197 (inactive) | 0.782 (inactive) | 0.662 | -0.309 (inactive) | -0.19 | 1.67 | 0.951 | -0.101
O=C1O[C@H](c2ccccc2)[C@H](c2ccccc2)N2[C@H]1[C@@H](C(=O)Nc1nc3ccccc3s1)[C@]1(C(=O)Nc3ccc(C#CC4=CCCCC4)cc31)[C@H]2c1ccccc1OCCO | 1.56 | 2.17 (inactive) | 1.82 (inactive) | 4.5 (inactive) | 2.35 | -0.0227 (inactive) | -0.0778 | 1.53 | 1.1 | 0.0564
Cc1ccc(S[C@]2(C(=O)NCCCN(C)C)CC(=O)N(C3CCCCC3)[C@@H]2c2ccc(CO)cc2I)cc1 | -0.167 | 0.782 (inactive) | -8.01 (active) | -0.417 (inactive) | 1.81 | -0.455 (inactive) | 0.213 | -0.553 | -0.742 | -0.257
Cc1ccc(S[C@]2(C(=O)NCCCN(C)C)CC(=O)N(Cc3ccccc3)[C@@H]2c2ccc(CO)cc2I)cc1 | 0.25 | -1.87 (inactive) | -4.8 (inactive) | 0.768 (inactive) | 2.68 | -0.563 (inactive) | 0.373 | -0.869 | -0.723 | -0.13
COc1ccc([Si](C)(C)[C@H]2[C@H](CC(=O)N(CCO)Cc3ccccc3)O[C@@]3(C(=O)N(C)c4ccccc43)[C@@H]2C)cc1 | 1.31 | -1.98 (inactive) | -1.24 (inactive) | -0.712 (inactive) | 1.93 | 1.41 (inactive) | -0.186 | 1.72 | 1.11 | -0.0987
COCCOC(=O)N1C(=O)[C@@]2(c3cc(C#CC4=CCCCC4)ccc31)[C@H](C(=O)NC[C@H](O)c1ccccc1)[C@H]1C(=O)O[C@H](c3ccccc3)[C@H](c3ccccc3)N1[C@@H]2c1ccccc1OCCO | 1.56 | 2.24 (inactive) | 1.79 (inactive) | 4.71 (inactive) | 1.91 | -0.0963 (inactive) | 0.306 | 1.13 | 1.07 | -0.0316
O=C1O[C@H](c2ccccc2)[C@H](c2ccccc2)N2[C@H]1[C@@H](C(=O)NC[C@H](O)c1ccccc1)[C@]1(C(=O)Nc3ccc(C#CC4=CCCCC4)cc31)[C@H]2c1ccc(OCCO)cc1 | 1.55 | 2.99 (inactive) | 1.64 (inactive) | 4.01 (inactive) | 1.85 | -0.422 (inactive) | -0.104 | 0.691 | 1.11 | -0.0494
CCCCO[C@H]1C[C@H]2C(Br)=C[C@@]1(CO)C(=O)[C@]21CO1 | 0.638 | -1.48 (inactive) | -2.1 (inactive) | -1.29 (inactive) | -0.0735 | 2.62 (inactive) | -0.341 | 0.648 | 0.237 | -0.109
CO[C@H]1COC(=O)[C@@H](C)NC(=O)CC=C[C@@H](C)[C@H](OC)COC(=O)CC=C[C@@H]1C | 1.55 | -1.66 (inactive) | -2.03 (inactive) | -1.67 (inactive) | -0.619 | 1.25 (inactive) | -0.28 | 1.52 | 0.134 | -0.299
Cc1ccc(S[C@]2(C(=O)NC(C)C)CC(=O)N(C3Cc4ccccc4C3)[C@@H]2c2ccc(CO)cc2)cc1 | 1.53 | 0.106 (inactive) | -1.65 (inactive) | -0.517 (inactive) | 2.95 | -2.16 (inactive) | -0.222 | -0.0057 | 0.506 | -0.308
COc1ccc(NN2C(C(O)c3cc(OC)c(OC)c(OC)c3)C=CC3C(=O)N(C4CCCCC4)C(=O)C32)cc1 (stereo not given) | 0.544 | 0.199 (inactive) | 0.966 (inactive) | 0.169 (inactive) | 2.87 | -0.319 (inactive) | 0.358 | 0.116 | 1.08 | 0.142
CC/C=C/C(=O)N(C[C@@H]1CCCO1)[C@@H]1CC(C(=O)NCCO)=C[C@H](Oc2c(I)cc(CO)cc2OC)[C@H]1O | 0.505 | -0.811 (inactive) | -1.79 (inactive) | -1.91 (inactive) | 1.69 | -0.159 (inactive) | 0.0612 | -0.294 | -0.155 | -0.191
COC(=O)[C@@]1(Cc2ccccc2N=[N+]=[N-])N=C(c2ccc(OCCCO)cc2)O[C@H]1c1ccccc1CN=[N+]=[N-] | 1.41 | 0.653 (inactive) | -1.3 (inactive) | 28.5 (active) | 2.6 | 0.255 (inactive) | 0.0641 | 0.836 | 0.041 | -0.114
O=C1C2C=CC(C(O)C#Cc3ccccc3)N(Nc3ccccc3)C2C(=O)N1c1ccccc1 (stereo not given) | 0.398 | 0.132 (inactive) | -0.0141 (inactive) | 0.104 (inactive) | 2.95 | -0.389 (inactive) | 0.217 | -0.418 | 0.314 | -0.108
C[N+](C)(C)CCCCNC(=O)[C@H]1C[C@H]2C(=O)NCC(=O)N2[C@H]1c1cccc(OCCO)c1 | 1.54 | -0.138 (inactive) | 0.0073 (inactive) | -1.66 (inactive) | 0.57 | -0.271 (inactive) | -0.0463 | 1.91 | 1.05 | 0.0717
COC(=O)C(CC#Cc1ccc2c(c1)[C@]1(C(=O)N2)[C@H](C(=O)N2CCCCCCC2)[C@H]2C(=O)O[C@H](c3ccccc3)[C@H](c3ccccc3)N2[C@@H]1c1ccc(O)cc1)C(=O)OC | -1.19 | -0.428 (inactive) | 0.0597 (inactive) | 0.702 (inactive) | -0.573 | 0.904 (inactive) | -0.294 | -0.805 | -0.909 | -0.221
C=C(CCCC)/C(=C/C[C@@H](OC(=O)c1ccncc1)c1ccc(CO)o1)c1cnc2ccccc2c1 | 1.54 | 0.396 (inactive) | -2.43 (inactive) | 0.322 (inactive) | 2.54 | 1.25 (inactive) | 0.0561 | 1.64 | 1.02 | 0.0071
C=CC[C@]1(C(=O)NCC(O)CO)N=C(c2ccc(OCCCO)cc2)O[C@H]1c1ccccc1 (stereo not given in full) | 0.16 | -1.44 (inactive) | -0.514 (inactive) | -1.18 (inactive) | 3.57 | 2.05 (inactive) | 0.0544 | -0.923 | -0.898 | -0.169
COCCCNC(=O)[C@@H]1c2ccccc2C(=O)N(CC23CC4CC(CC(C4)C2)C3)[C@H]1c1ccc(CO)cc1 | 1.49 | 0.4 (inactive) | -1.02 (inactive) | 0.182 (inactive) | 1.56 | -0.494 (inactive) | 0.242 | 0.39 | 0.588 | 0.135
COc1ccc(-c2cc3c(c(-c4ccccc4)n2)[Si](C(C)C)(C(C)C)O[C@H]3c2ccccc2)cn1 | 1.11 | -0.136 (inactive) | -0.572 (inactive) | -0.0946 (inactive) | 0.965 | -1.03 (inactive) | -0.132 | 0.47 | 0.596 | 0.0215
CO[C@H]1O[C@H](CO)[C@@H](OC(=O)Nc2ccc(Oc3ccccc3)cc2)[C@H](OC(=O)Nc2ccccc2-c2ccccc2)[C@H]1OC(=O)Nc1ccccc1-c1ccccc1 | 1.54 | 3.07 (inactive) | 1.84 (inactive) | 0.792 (inactive) | 3.28 | 2.45 (inactive) | 0.218 | 1.23 | 1.06 | 0.242
O=C(O)[C@@H]1Cc2c([nH]c3ccccc23)[C@@H](c2ccccc2)N1 | -0.645 | -0.0524 (inactive) | -0.474 (inactive) | -0.731 (inactive) | 0.249 | 0.294 (inactive) | -0.106 | 0.483 | 0.46 | -0.046
CO[C@H]1COC(=O)CC=C[C@H](C)COC(=O)[C@@H](OCc2ccccc2)C=C[C@@H]1C | 1.52 | 0.0706 (inactive) | -1.39 (inactive) | -0.993 (inactive) | 0.059 | 0.0129 (inactive) | -0.368 | 2.03 | -0.532 | -0.322
CN1CCC(CCCO)=CC1C1CC1 (stereo not given) | 0.608 | -0.477 (inactive) | -0.851 (inactive) | -0.761 (inactive) | -0.463 | 1.08 (inactive) | -0.308 | 0.724 | 0.0618 | -0.104
O=C1O[C@H](c2ccccc2)[C@H](c2ccccc2)N2[C@H]1[C@@H](C(=O)Nc1nc3ccccc3s1)[C@]1(C(=O)Nc3ccc(C#CC4(O)CCCCCC4)cc31)[C@H]2c1ccc(O)cc1 | 1.54 | -0.0416 (inactive) | -0.265 (inactive) | 0.439 (inactive) | 3.08 | -0.616 (inactive) | 0.11 | 1.59 | 1.09 | -0.0214
